Data: PubChem BioAssay AID565 (University of Pittsburgh Molecular Library Screening Center, 2006)
Out of some 65,000 compounds screened, about 1,200 (1.8%) were called active. Rule as the data show it: active = inhibition above about 50%; inactive = the rest. For the sample, actives were picked, then their nearest neighbours and some compounds at random.

Target: Gag-Pol polyprotein (Human immunodeficiency virus type 1 group M subtype B (isolate HXB2)) (UniProt P04585)
Test: blockers of HIV-1 RNase H RNA/DNA cleavage – biochemical, fluorescence, primary screen (AID 565)
Conditions: RT-RNase H RNA/DNA duplex cleavage, at 10 µM, active compounds read high

Row | Compound | inhibition
1 | Cc1cc(C)c(C#N)c(SCc2ccccc2C(=O)O)n1 | -5.35% (inactive)
2 | COc1cccc(NC(=O)CN(C)S(=O)(=O)c2ccc(C)cc2)c1 | -3.65% (inactive)
3 | C/C(=N\O)C1(C)N(O)C(C)(C)C(c2ccc(Br)cc2)=[N+]1[O-] (configuration not stated) | -4.23% (inactive)
4 | CCc1ccc2oc(-c3ccc(N)cc3)nc2c1 | -12.6% (inactive)
5 | COc1ccc(CN2C(=O)CN=C2Nc2ccc(C)cc2C)cc1 | -7.04% (inactive)
6 | Cc1ccc(-c2nnc(SC(C)C#N)n2N)cc1 (configuration not stated) | -0.02% (inactive)
7 | CCC1(C)N(O)C(C)(C)C(c2ccc(OC)cc2)=[N+]1[O-] (configuration not stated) | -6.14% (inactive)
8 | CN(C(=O)CSc1nnnn1-c1ccccc1)C1CCCCC1 | -7.53% (inactive)
9 | CCC(=O)Nc1sc(C(=O)N2CCCCC2)c(C)c1C#N | 0.57% (inactive)
10 | CC(C)(C)NC(=O)C(c1ccco1)N(Cc1ccc2c(c1)OCO2)C(=O)Cn1nnc2ccccc21 (configuration not stated) | 9.38% (inactive)
11 | COc1cc(C(=O)Nc2oc(-c3ccccc3)c(-c3ccccc3)c2C#N)cc(OC)c1OC | 80% (active)
12 | COCCN(C(=O)CCC(=O)Nc1ccccn1)C(C(=O)NCCC(C)C)c1ccc(OC)cc1 (configuration not stated) | 3.89% (inactive)
13 | CCC(=O)NC(=Nc1nc2ccccc2s1)NC(=O)CC | -21.2% (inactive)
14 | O=C(CN1CCN(CC(=O)Nc2ccc3c(c2)OCO3)CC1)Nc1ccc(F)cc1 | -10.3% (inactive)
15 | CCN(CC)S(=O)(=O)c1ccc2nc(COC(=O)c3n[nH]c4ccccc34)[nH]c2c1 | 55.6% (active)
16 | Clc1ccc(Cc2nn3c(-c4ccncc4)nnc3s2)cc1 | 53.8% (active)
17 | CCCCOC(=O)CNc1nnc(SCC(=O)OCC)[nH]c1=O | 55.9% (active)
18 | CCOC(=O)c1c(NC(=O)c2ccc(Br)o2)sc2c1CCCC2 | -13% (inactive)
19 | COc1ccc(COC(=O)c2n[nH]c3ccccc23)cc1F | -42.8% (inactive)
20 | COc1ccc(OCCCON2C(=O)c3ccccc3C2=O)cc1 | -68.1% (inactive)
21 | O=c1cc(O)nc(SCc2ccccc2Cl)[nH]1 | -21.4% (inactive)
22 | CCCSc1nc2c(c(=O)[nH]c(=O)n2C)n1CCc1ccccc1 | -11.9% (inactive)
23 | N#Cc1c(N)sc2c1CCN(C(=O)OCc1ccccc1)C2 | 52% (active)
24 | Cc1cccc(NC(=O)CSc2nnc(CCCCCNC(=O)OC(C)(C)C)o2)c1C | -13.1% (inactive)
25 | Cc1ccc(S(=O)(=O)C2(S(=O)(=O)c3ccc(C)cc3)CCCC2)cc1 | -7.65% (inactive)

Row | Compound | inhibition
26 | CCc1nnc(NC(=O)CSc2nnc(Cc3ccccc3)n2-c2ccc(OC)cc2)s1 | 10.7% (inactive)
27 | COc1ccc(N2CCN(CCNC(=O)CCN3C(=O)COc4ccccc43)CC2)cc1 | 7.09% (inactive)
28 | CN(c1ccccc1)c1ccc(/C=c2\s/c(=C(/C#N)C(=O)C(C)(C)C)n(Cc3ccco3)c2=O)cc1 | 71.8% (active)
29 | CCOc1ccc(N(CC(=O)OC)S(=O)(=O)c2c(C)noc2C)cc1 | -2.65% (inactive)
30 | CC12CCC(C(=O)N(CCC#N)CCC#N)(CC1=O)C2(C)C (configuration not stated) | -5.03% (inactive)
31 | CCC1(C)Cc2c(sc3nc4n(c(=O)c23)CCCS4)CO1 (configuration not stated) | -2.87% (inactive)
32 | Cc1nc2ccc(C(=O)N3CCSCC3)cc2s1 | -8.86% (inactive)
33 | COc1ccccc1NC(=O)C1=C(C)NC2=C(C(=O)CCC2)C1c1ccc(C)o1 (configuration not stated) | -19.4% (inactive)
34 | Cc1nc(C)c(C(=O)Nc2cccc(C)c2C)o1 | 52.9% (active)
35 | O=C(OCc1nnc(-c2ccccc2)o1)c1ccc2c(c1)C(=O)N(CCc1ccccc1)C2=O | 16.2% (inactive)
36 | CCOc1cc(C(=S)N2CCOCC2)ccc1O | 91.2% (active)
37 | O=C(NCc1ccccn1)c1ccc2nc(-c3ccco3)c(-c3ccco3)nc2c1 | 87.7% (active)
38 | CCCCC(=O)N1CC2(C)CN(C(=O)CCCC)CC(C)(C1)C2=O | -4.52% (inactive)
39 | COC(=O)Cc1nc2ccccc2[nH]1 | -25.6% (inactive)
40 | CC(=O)Nc1ccc(S(=O)(=O)N2CCN(CCCOc3cc(C)ccc3C)CC2)cc1 | -8.05% (inactive)
41 | FC(F)(F)c1nnc2sc(-c3ccco3)nn12 | -2.16% (inactive)
42 | Cc1cc(C)nc(SCc2nnc(SCC(=O)Nc3ncc(C)s3)n2Cc2ccco2)n1 | -40.5% (inactive)
43 | CC(=O)CCS(=O)(=O)c1ccc(C)c(C)c1 | -10.6% (inactive)
44 | Cc1cnc(NC(=O)CSc2nnc(-c3ccccc3)n2Cc2ccccc2)s1 | -0.4% (inactive)
45 | Cc1cc(C)c2c(n1)nn1c(-n3ccnc3)cc(C)nc21 | -11.4% (inactive)
46 | CCOC(=O)c1sc(NC(=O)C(CC)Sc2nccn2C)nc1C (configuration not stated) | 7.42% (inactive)
47 | CCCCC(=O)N(c1ccc(OC)cc1)C1C=CS(=O)(=O)C1 (configuration not stated) | -0.43% (inactive)
48 | CCn1c(=O)cc(O)c2ccccc21 | -0.16% (inactive)
49 | Brc1ccc(Nc2c3c(nc4ncnn24)CCC3)cc1 | -1.42% (inactive)
50 | CS(=O)(=O)N(CC(=O)N1CCN(c2cccc(Cl)c2)CC1)c1ccccc1 | -9.31% (inactive)

Row | Compound | inhibition
51 | O=C(CSc1nnc(Cn2cnc3ccccc32)o1)c1ccccc1 | -18.7% (inactive)
52 | COc1ccc(OCCCC(=O)Nc2nnc(C3CCCO3)s2)cc1 (configuration not stated) | 8.11% (inactive)
53 | CCOC(=O)CSc1nc2c(c(=O)n(C)c(=O)n2C)n1Cc1ccccc1F | -12.1% (inactive)
54 | COc1ccc(Cc2nnc(NC(=O)Cc3cccs3)s2)cc1 | 70.2% (active)
55 | COc1ccc(N2CCN(C(=O)CSc3ncnc4c3cnn4-c3ccc(OC)cc3)CC2)cc1 | 54.2% (active)
56 | COc1cc2c(cc1NC(=O)CN1CCN(S(=O)(=O)c3ccc(F)cc3)CC1)oc1ccccc12 | 56.4% (active)
57 | N#Cc1nc(-c2ccc(OCc3ccccc3)cc2)oc1NCCCN1CCOCC1 | -42.2% (inactive)
58 | CCOC(=O)c1nc(N)sc1C(=O)OCC | -13.4% (inactive)
59 | Cc1nn2c3ccccc3nc2n(C)c1=O | -8.5% (inactive)
60 | CC(C)(C)c1ccc(C(=O)CSc2ncn[nH]2)cc1 | 82.3% (active)
61 | Cc1cc(Nc2ccccc2)n(C(=O)c2ccc(N)cc2)n1 | -17.6% (inactive)
62 | c1ccc(-n2ncc3c2ncn2c(C4CCCCC4)nnc32)cc1 | -1.63% (inactive)
63 | Cc1ccnc(-n2sc3ccccc3c2=O)n1 | 84.5% (active)
64 | N#Cc1c(NC(=O)CCCN2C(=O)c3ccccc3C2=O)oc(-c2ccccc2)c1-c1ccccc1 | 19% (inactive)
65 | COc1cccc(-n2c(SCC(=O)NC3CCCCC3)nc3n[nH]c(C)c3c2=N)c1 | -20% (inactive)
66 | Cc1ccc2c(c1)sc1ncc(NC(=O)c3ccccc3)c(=O)n12 | 68.4% (active)
67 | CCOC(=O)CSC1=C(C#N)C(c2ccco2)C(C(=O)OCc2ccccc2)=C(C)N1 (configuration not stated) | -11.6% (inactive)
68 | CC(=O)Nc1cccc2c1[n+]([O-])c(C)c(C)[n+]2[O-] | -5.6% (inactive)
69 | c1cnn(-c2cc(N3CCOCC3)ncn2)c1 | -2.75% (inactive)
70 | Cc1cccn2c(=O)c3cc(C(=O)NCc4ccccn4)n(C)c3nc12 | -10.5% (inactive)
71 | CCc1nnc(NC(=O)CSc2nnc(COc3ccc(C#N)cc3)n2-c2ccccc2)s1 | 60.1% (active)
72 | CCCc1nc2ccccc2c(=O)n1NC(=O)c1c(O)c2ccccc2[nH]c1=O | -19.6% (inactive)
73 | COCCNC(=O)C(c1ccc(C)o1)N(Cc1ccccc1)C(=O)Cn1nnc2ccccc21 (configuration not stated) | 5.47% (inactive)
74 | CCC(=NC1CC(C)(C)NC(C)(C)C1)C1=C(O)CC(C)(C)CC1=O | -6.23% (inactive)
75 | COC(=O)C1=C(C)NC(=O)NC1/C=C/c1ccccc1 (configuration not stated) | -63.7% (inactive)

Row | Compound | inhibition
76 | Fc1ccc(-c2nnc3sc(-c4ccc5c(c4)OCO5)nn23)cc1 | 66.3% (active)
77 | CCOC(=O)Cn1c(CN(Cc2ccccc2)Cc2ccccc2)nc2c1c(=O)[nH]c(=O)n2C | -4.21% (inactive)
78 | O=C(CN1C(=O)CSc2ncccc21)N1CCOCC1 | -4.9% (inactive)
79 | CC(=O)N1CCN(c2ccc(NCc3ccc(C(C)C)cc3)cc2)CC1 | -16.6% (inactive)
80 | CC12C(=O)N(n3cnnc3)C(=O)C1C1C=CC2C1 (configuration not stated) | 1.01% (inactive)
81 | CCCOC(=O)Nc1ccccc1C(N)=O | -29.1% (inactive)
82 | c1ccc(-c2nnc3n2NC(c2ccc4c(c2)OCO4)S3)cc1 (configuration not stated) | 67.9% (active)
83 | O=C(NCCC1=CCCCC1)C1CCN(Cc2cnn(-c3ccccc3)c2-n2cccc2)CC1 | -3.34% (inactive)
84 | CCOC(=O)c1sc(NC(=O)c2cc(S(=O)(=O)N3CCOCC3)ccc2C)nc1C | 3.07% (inactive)
85 | O=C(Nc1nccs1)C1CCCN1S(=O)(=O)c1cccc2cccnc12 (configuration not stated) | -30.1% (inactive)
86 | CCCc1nnc(NC(=O)c2cc(OC)cc(OC)c2)s1 | 4.61% (inactive)
87 | CCC1=[N+]([O-])C(C)(/C(C)=N\O)N(O)C1(C)C (configuration not stated) | 50.7% (active)
88 | CCOC(=O)c1c(NC(=O)c2cccs2)sc(C)c1C | -2.71% (inactive)
89 | Nc1scc(-c2ccncc2)c1Cl | -13.4% (inactive)
90 | Cc1nc2ccccc2c(=O)n1CCCn1ccnc1 | -6.99% (inactive)
91 | CCOC(=O)N1CCN(CC(=O)c2ccc3c(c2)CCN3)CC1 | 75.5% (active)
92 | CCOC(=O)CSC1=C(C#N)C(c2sccc2C)CC(=O)N1 (configuration not stated) | -2.34% (inactive)
93 | COC(=O)C1=C(C)OC(N)=C(C#N)C1c1cc(OC)ccc1OC (configuration not stated) | -6.95% (inactive)
94 | COCCNC(=O)COc1ccc(C)c(C)c1 | -5.41% (inactive)
95 | O=P(O)(CN1CCCCC1)CN1CCCCC1 | -5.45% (inactive)
96 | CCOC(=O)c1ccc(CS(=O)c2ccc(Cl)cc2)o1 (configuration not stated) | -8.12% (inactive)
97 | CN1CCc2c(sc3c2c(NCc2ccco2)nc2nnnn23)C1 | 1.26% (inactive)
